{
  "source": "PubChem BioAssay (NCATS)",
  "note": "Results filed as inconclusive are left out. Unmarked numbers belong to inactive results. Activity calls are given as the source filed them. The call rests on the fitted dose curve; in most records, active means well fitted cell-killing curve with a large enough effect; inconclusive means small, poorly fitted or top-dose-only effect; inactive means no such curve, though single readings can be large or run the other way. On the % scale 0 is the no-effect control and ±100 the full control effect; potency means the concentration at half of the fitted maximal effect.",
  "data": [
    {"test": "qHTS of pediatric cancer cell lines to identify multiple opportunities for drug repurposing: Primary screen for Saos-2 cells (AID 1347097); further: nearly all actives have a fitted effect of over 40% in size", "settings": "Saos-2 viability, CellTiter-Glo ATP luminescence, 48 h; series mostly up to 46 µM; activity change, negative = cytotoxic: at the top concentration", "source_text": "Drug repurposing or repositioning has been offered as a strategy for drug development in oncology programs. This approach has special potential for childhood cancers and other rare or orphan diseases, where the expected return on new drug development has been a disincentive to pharmaceuticals. […] In this project we exploit the poly-pharmacology of drugs to discover new indications via phenotypic screening of a panel of 19 well-characterized cell lines derived from solid tumors seen in children and adolescents. The goal is to identify approved drugs with previously unrecognized anticancer properties that has the potential to reveal new mechanisms and biological processes involved in carcinogenesis or drug resistance. We employed a titration-based paradigm (quantitative high-throughput screening or qHTS), where all compounds were tested at multiple concentrations for their effect on cell viability. Concentration-response curves (CRCs) were derived directly from the primary screen, and both potency and efficacy values were used to identify compounds with robust bioactivity profiles. We screened the NIH Chemical Genomics Center (NCGC) Pharmaceutical Collection (NPC) and Mechanism Interrogation Plate (MIPE) small molecule collections of approved and investigational compounds against these cell lines; and measured metabolically active cells after 48 hours of compound treatment as a proxy for cell viability. […] Assay Submitter: Nathalia J. Martinez, National Center for Advancing Translational Sciences, National Institutes of Health, Rockville, MD, USA; email: natalia.martinez@nih.gov Shen, M et al. Quantitative high-throughput phenotypic screening of pediatric cancer cell lines identifies multiple opportunities for drug repurposing. Oncotarget 2017 Dec 19;9(4):4758-4772. PMID 29435139.\nThe cells were obtained from University of North Carolina (UNC), Pediatric Preclinical Testing Program (PPT), and Coriell Institute (CI). qHTS cell viability assay: Cells were assayed in growth media at a density of 500-1,000 cells/well. Five microliters of cells were dispensed into 1,536-well, white, solid-bottom, TC-treated plates (Greiner Bio One) using a multidrop dispenser and incubated at 37 degrees C, 5% CO2, under a humidified atmosphere for 5 hours. Twenty-three nanoliters of compounds and controls (neutral control DMSO or positive control bortezomib at final concentration of 2.3 µM) were subsequently transferred by Kalypsys pintool. For primary screens, the MIPE collection was tested at 11-point dilutions (final concentrations range from 0.78 nM to 46 µM) and the NPC collection at 8-point dilutions (final concentrations range from 0.59 nM to 46 µM). Compounds tested in follow-up screens were assayed at 11-point dilutions. Cells were incubated for 48 hours, followed by addition of 3 µL of CellTiter-Glo (Promega). After a 15 min incubation at room temperature, samples were analyzed for luminescence intensity using a ViewLux High-throughput CCD imager equipped with clear filters.", "values": [
      {"smiles": "C[C@]12COC(=O)C[C@@H]1CC[C@@H]1[C@H]2CC[C@@]2(C)[C@H]1CC[C@]2(C)O", "activity change, negative = cytotoxic": "16%"},
      {"smiles": "CCOC(=O)Nc1ccc(NCc2ccc(F)cc2)cc1N", "activity change, negative = cytotoxic": "-10.2%"},
      {"smiles": "CCCCCCCCc1ccc(O)cc1", "Potency": "39 µM (active)"},
      {"smiles": "N#C[C@H](O[C@@H]1O[C@H](CO[C@@H]2O[C@H](CO)[C@H](O)[C@H](O)[C@H]2O)[C@H](O)[C@H](O)[C@H]1O)c1ccccc1", "Potency": "18.7 µM (active)"},
      {"smiles": "CCN1C[C@]2(OC(=O)c3ccccc3NC(C)=O)CC[C@H](OC)[C@@]34[C@H]5CC6[C@@H](OC)C[C@](O)(C(C[C@@H]23)[C@@H]14)[C@@]5(O)[C@@H]6OC", "activity change, negative = cytotoxic": "-0.287%"},
      {"smiles": "CC1=NN=C(c2ccc(N)cc2)c2cc3c(cc2C1)OCO3", "activity change, negative = cytotoxic": "10.9%"},
      {"smiles": "Nc1ccc(Cl)cc1", "activity change, negative = cytotoxic": "26.3% [at 92.7 µM]"},
      {"smiles": "CC[C@@]1(O)C(=O)OCc2c1cc1n(c2=O)Cc2cc3ccccc3nc2-1", "Potency": "0.0469 µM (active)"},
      {"smiles": "NC1CC1c1ccccc1", "note": "(stereo not given)", "activity change, negative = cytotoxic": "13%"},
      {"smiles": "COC(C)(C)CCCC(C)C/C=C/C(C)=C/C(=O)OC(C)C", "note": "(stereo not given)", "activity change, negative = cytotoxic": "14.2%"},
      {"smiles": "C=C1C[C@H]2[C@H]3CCC(=O)[C@@]3(C)CC[C@@H]2[C@@]2(C)C=CC(=O)C=C12", "activity change, negative = cytotoxic": "-26.8%"},
      {"smiles": "c1cc2c(cc1[C@H]1OC[C@H]3[C@H]1CO[C@H]3c1ccc3c(c1)OCO3)OCO2", "activity change, negative = cytotoxic": "-14.5%"},
      {"smiles": "C[C@@H]1CC[C@@]2(OC1)O[C@H]1C[C@H]3[C@@H]4CC=C5C[C@@H](O[C@@H]6O[C@H](CO)[C@@H](O[C@@H]7O[C@@H](C)[C@H](O)[C@@H](O)[C@@H]7O)[C@H](O)[C@@H]6O[C@@H]6O[C@@H](C)[C@H](O)[C@@H](O)[C@@H]6O)CC[C@]5(C)[C@@H]4CC[C@]3(C)[C@@H]1[C@H]2C", "Potency": "5.9 µM (active)"},
      {"smiles": "C[C@@H]1O[C@@H](O[C@@H]2C=C3CC[C@@H]4[C@@H](CC[C@]5(C)[C@H](c6ccc(=O)oc6)CC[C@@]45O)[C@@]3(C)CC2)[C@H](O)[C@H](O)[C@H]1O", "Potency": "0.0526 µM (active)"},
      {"smiles": "O=S(=O)(CC1CS1)c1ccc(Oc2ccccc2)cc1", "note": "(stereo not given)", "Potency": "18.7 µM (active)"},
      {"smiles": "COCCOCCO", "activity change, negative = cytotoxic": "25.1% [at 92.7 µM]"},
      {"smiles": "CC(O)CN1CCN(CC(=O)[O-])CCN(CC(=O)[O-])CCN(CC(=O)[O-])CC1.[Gd+3]", "note": "(stereo not given)", "activity change, negative = cytotoxic": "15.3%"},
      {"smiles": "O=C(O)C(Cl)Cl", "activity change, negative = cytotoxic": "-18.3%"},
      {"smiles": "Oc1ccc2c3c1O[C@H]1[C@@H](O)C=C[C@H]4[C@@H](C2)NCC[C@@]341", "activity change, negative = cytotoxic": "-1.65% [at 92.7 µM]"},
      {"smiles": "CCCN1CCO[C@@H]2c3cc(O)ccc3OC[C@@H]21", "activity change, negative = cytotoxic": "20.4%"},
      {"smiles": "CCCC[N+]1(C)[C@H]2CC(OC(=O)[C@H](CO)c3ccccc3)C[C@H]1[C@H]1O[C@H]12", "note": "(stereo not given in full)", "activity change, negative = cytotoxic": "3.84%"},
      {"smiles": "CCC(=O)O[C@@H]1C=C2CCC3C(CCC4(C)C3CC[C@@H]4OC(=O)CC)C2CC1", "note": "(stereo not given in full)", "activity change, negative = cytotoxic": "12.7%"},
      {"smiles": "C[C@]12Cc3cn[nH]c3C[C@@H]1CC[C@@H]1[C@H]2CC[C@@]2(C)[C@H]1CC[C@]2(C)O", "activity change, negative = cytotoxic": "2.06%"},
      {"smiles": "CC[C@@H](C(N)=O)N1CCCC1=O", "activity change, negative = cytotoxic": "9.82%"},
      {"smiles": "CO[C@H]1CCC(O[C@H]2C[C@H]([C@]3(C)CC[C@]4(C[C@H](O)[C@@H](C)[C@@H]([C@@H](C)C=C(C)C(=O)[C@H](C)C[C@H](C)C(=O)O)O4)O3)O[C@]3(O[C@@H]([C@H]4O[C@@](O)(CO)[C@H](C)C[C@H]4C)C[C@H]3C)[C@H]2C)O[C@H]1C", "note": "(stereo not given in full)", "Potency": "2.64 µM (active)"},
      {"smiles": "CC[C@@H]1[C@@H](C)O[C@@](O)([C@@H](C)[C@H](O)[C@H](C)[C@H]2OC(=O)C=CC=C[C@@H](C)[C@@H]([C@@H](C)[C@@H](O)[C@H](C)[C@@]3(O)C[C@H](O[C@H]4C[C@H](O)[C@H](O)[C@H](C)O4)[C@H](CC)[C@@H](C)O3)OC(=O)C=CC=C[C@@H]2C)C[C@H]1O[C@H]1C[C@H](O)[C@H](O)[C@H](C)O1", "Potency": "0.372 µM (active)"},
      {"smiles": "Cc1ccccc1-n1c(Cn2cnc3c(N)ncnc32)nc2cccc(C)c2c1=O", "Potency": "0.132 µM (active)"},
      {"smiles": "CC[N+]1(CCOC(=O)C(O)(c2ccccc2)c2ccccc2)CCCCC1", "activity change, negative = cytotoxic": "-0.522%"},
      {"smiles": "O=[N+]([O-])c1ncc[nH]1", "activity change, negative = cytotoxic": "-17.2%"},
      {"smiles": "O=[N+]([O-])c1ccc([As](=O)(O)O)cc1", "activity change, negative = cytotoxic": "28.6%"},
      {"smiles": "O=C(Nc1ccccc1-c1ccc(Cl)cc1)c1cccnc1Cl", "activity change, negative = cytotoxic": "18.5% [at 92.7 µM]"},
      {"smiles": "Nc1ccc([N+](=O)[O-])cc1", "activity change, negative = cytotoxic": "11% [at 92.7 µM]"},
      {"smiles": "CC(=Cc1csc(C)n1)[C@@H]1C[C@H]2O[C@@H]2CCC[C@H](C)[C@@H](O)[C@@H](C)C(=O)C(C)(C)[C@@H](O)CC(=O)O1", "Potency": "0.001 µM (active)"},
      {"smiles": "OCCCBr", "activity change, negative = cytotoxic": "37.8% [at 92.7 µM]"},
      {"smiles": "O=C(Oc1ccc([N+](=O)[O-])cc1)N1CCC(C(O)(c2ccc3c(c2)OCO3)c2ccc3c(c2)OCO3)CC1", "activity change, negative = cytotoxic": "-6.26%"},
      {"smiles": "CCCCOC(=O)c1ccccc1C(=O)OCc1ccccc1", "activity change, negative = cytotoxic": "-24.3% [at 92.7 µM]"},
      {"smiles": "Cc1c(C(=O)Nc2cccc(C(F)(F)F)c2)cc(-c2ccccc2)n1CCCN1CCOCC1", "Potency": "18.7 µM (active)"},
      {"smiles": "CCOC(=O)c1cncn1[C@H](C)c1ccccc1", "activity change, negative = cytotoxic": "-5.11%"},
      {"smiles": "Nc1ccc(N=Nc2ccccc2)cc1", "activity change, negative = cytotoxic": "-29.5% [at 92.7 µM]"},
      {"smiles": "C[C@]12CC[C@@H]3[C@@H](CCC4=CC(=O)CC[C@@H]43)[C@@H]1CC[C@@H]2OC(=O)CCc1ccccc1", "Potency": "18.7 µM (active)"}
    ]}
  ]
}
